From PubChem BioAssay
Values without a mark were called inactive. Results filed as inconclusive are left out. The source made the active and inactive calls. Unless noted, how the calls were made is not given here.

Assays:
[1] = compounds altering viability of human ES cells (AID 493140); conditions: human embryonic stem cell survival screen; hits give high values;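 further: cells exposed to compounds for four days before counting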
[2] = signal quenchers or enhancers, Cy5 substrate/SSB – biochemical, NIH Clinical Collection, E. coli SSB, artefact control for HCV NS3 helicase inhibitor project (AID 743268); conditions: Cy5-oligo bound E. coli SSB, fluorescence interference
[3] = tested on: Hepatitis C virus NS3 helicase; experiment: blockers of NS3h binding to DNA – biochemical, fluorescence polarization, NIH Clinical Collection, primary screen (AID 743270); conditions: NS3 helicase binding to Cy5-dT15 DNA, hits give high values, concentration not given here
[4] = biological target: Single-stranded DNA-binding protein (Escherichia coli (strain K12)) (UniProt P0AGE0); experiment: SSB-ssDNA binding inhibitors – biochemical, fluorescence polarization, NIH Clinical Collection, counter-screen for HCV NS3 helicase inhibitor project (AID 743271; in the data active means inhibition above about 28%); conditions: E. coli SSB-DNA binding, hits give high values, concentration not given here
[5] = compounds distorting NS3 helicase fluorescence signal – biochemical, NIH Clinical Collection, artefact control for HCV NS3 helicase inhibitor project (AID 743272); conditions: fluorescence interference counterscreen, HCV NS3 helicase assay; hits give low values;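 further: HCV NS3 helicase with a Cy5 labelled single stranded DNA probe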
[6] = tested on: Hepatitis C virus NS3 helicase; experiment: blockers of NS3h binding to ssDNA – biochemical, fluorescence polarization, LOPAC1280 library, primary screen (AID 687035; in the data active means inhibition above about 37%); conditions: Purified HCV NS3 helicase, Cy5-dT15 ssDNA binding fluorescence polarization; hits give high values; concentration not given here
[7] = compounds altering Cy5-DNA-NS3h complex signal – biochemical, LOPAC1280, artefact control for HCV NS3 helicase inhibitor project (AID 687037); conditions: Cy5-DNA-NS3h complex fluorescence interference counterscreen
[8] = biological target: ATP-dependent translocase ABCB1 (Homo sapiens) (UniProt P08183); experiment: P-glycoprotein substrate transport blockade – cell-based (AID 377; in the data active means fluorescence slope change above about 50%); conditions: MDR1-expressing cells, fluorescent substrate accumulation slope; hits give high values; concentration not given here
ATP-dependent translocase ABCB1 (Homo sapiens), sequence (P08183 whole entry, looked up): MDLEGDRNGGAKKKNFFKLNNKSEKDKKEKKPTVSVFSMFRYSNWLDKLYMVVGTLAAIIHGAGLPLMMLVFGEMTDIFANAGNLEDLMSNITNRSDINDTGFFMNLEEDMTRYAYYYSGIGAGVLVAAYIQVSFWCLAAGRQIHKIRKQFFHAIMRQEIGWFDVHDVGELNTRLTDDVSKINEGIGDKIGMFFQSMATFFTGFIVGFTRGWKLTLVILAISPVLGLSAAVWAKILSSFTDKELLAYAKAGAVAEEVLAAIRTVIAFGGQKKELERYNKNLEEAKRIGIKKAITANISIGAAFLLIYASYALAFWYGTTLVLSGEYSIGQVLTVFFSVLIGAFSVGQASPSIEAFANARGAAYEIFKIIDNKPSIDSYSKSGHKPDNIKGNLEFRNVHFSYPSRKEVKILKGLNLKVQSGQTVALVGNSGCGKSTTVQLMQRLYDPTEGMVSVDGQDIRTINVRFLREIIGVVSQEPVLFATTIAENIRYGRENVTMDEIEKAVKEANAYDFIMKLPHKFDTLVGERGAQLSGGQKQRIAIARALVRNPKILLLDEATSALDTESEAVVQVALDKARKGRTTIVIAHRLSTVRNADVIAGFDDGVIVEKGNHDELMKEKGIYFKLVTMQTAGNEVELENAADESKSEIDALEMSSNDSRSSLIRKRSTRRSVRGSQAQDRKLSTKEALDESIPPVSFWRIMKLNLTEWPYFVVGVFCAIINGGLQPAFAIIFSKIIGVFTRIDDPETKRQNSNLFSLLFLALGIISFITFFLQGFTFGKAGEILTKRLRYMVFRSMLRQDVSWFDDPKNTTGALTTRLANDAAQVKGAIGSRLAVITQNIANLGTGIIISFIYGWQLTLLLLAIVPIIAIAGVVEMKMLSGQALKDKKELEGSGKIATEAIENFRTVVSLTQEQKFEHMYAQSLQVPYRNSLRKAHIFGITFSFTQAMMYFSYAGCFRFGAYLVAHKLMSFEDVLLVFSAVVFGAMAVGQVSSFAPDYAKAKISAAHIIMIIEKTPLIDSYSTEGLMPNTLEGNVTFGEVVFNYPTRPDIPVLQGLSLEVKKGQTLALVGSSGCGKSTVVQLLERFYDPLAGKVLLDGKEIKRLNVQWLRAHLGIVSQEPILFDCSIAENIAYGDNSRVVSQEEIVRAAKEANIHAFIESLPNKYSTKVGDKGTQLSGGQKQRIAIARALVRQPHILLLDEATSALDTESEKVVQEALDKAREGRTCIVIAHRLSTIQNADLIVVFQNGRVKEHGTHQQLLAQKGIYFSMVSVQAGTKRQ

C=C(NC(=O)C(=C)NC(=O)c1csc(C2=NC3c4csc(n4)C4NC(=O)c5csc(n5)C(C(C)(O)C(C)O)NC(=O)C5CSC(=N5)/C(=C/C)NC(=O)C(C(C)O)NC(=O)c5csc(n5)C3(CC2)NC(=O)C(C)NC(=O)C(=C)NC(=O)C(C)NC(=O)C(C(C)CC)NC2C=Cc3c(C(C)O)cc(nc3C2O)C(=O)OC4C)n1)C(N)=O (stereo not given)
survival [1]: 0.917

CO[C@H]1/C=C/O[C@@]2(C)Oc3c(C)c(O)c4c(O)c(c5c(c4c3C2=O)=NC2(CCN(CC(C)C)CC2)N=5)NC(=O)/C(C)=C\C=C\[C@H](C)[C@H](O)[C@@H](C)[C@@H](O)[C@@H](C)[C@H](OC(C)=O)[C@@H]1C
fluorescence ratio [2]: 1.02
inhibition [3]: 1.36%
inhibition [4]: 6.39%
fluorescence ratio [5]: 0.96

O=C(O)[C@@H]1C[C@@H](C(=O)O)N1
inhibition [6]: -1%
fluorescence ratio (interference) [7]: 1

CCCCN1CCC(n2c(=O)[nH]c3ccccc32)CC1
inhibition [6]: -2%
fluorescence ratio (interference) [7]: 1

O=C(O)/C=C/C(O)c1ccc(Cl)cc1 (stereo not given)
inhibition [6]: 1%
fluorescence ratio (interference) [7]: 1

CCCCCCCCCCCCCCCCCCNC(=O)OCC(COP(=O)([O-])OCC[n+]1ccsc1)OC (stereo not given)
inhibition [6]: 0%
fluorescence ratio (interference) [7]: 1

On1ccccc1=S
fluorescence slope change [8]: 9%

CCC(C(=O)C(C)C(O)C(C)CCc1ccc(C)c(O)c1C(=O)O)[C@H]1O[C@](CC)([C@H]2CCC(O)(CC)[C@H](C)O2)C[C@@H]1C (stereo not given in full)
fluorescence slope change [8]: 130% (active)
